# Reference: the supplement of paper PMC6555819
# What was measured:
# Experiment in all cases: PBM binding z-score (relative to random genomic background probes); higher = stronger binding; sequences stand for … in GC…GCGATTGACAGCGTAGAATGAAGG
# [1] = system: FXR:RXRa (NR concentration 270 nM, RXRa partner concentration 90 nM)
# Summary of the method: (§1)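 Binding buffer was PBS pH 7.4 with 2% milk, 0.02% Triton X-100, 1 mM DTT, 0.2 mg/mL BSA and 0.4 mg/ml salmon testes DNA. In it, ligand-free nuclear receptor dimers were incubated 1 h on custom Agilent 4×180K protein-binding microarrays carrying double-stranded probes. Antibodies against each partner (one per run) detected binding, and z-scores were calculated against random background probes after regression normalization of scanned fluorescence.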
# [2] = system: LXRa:RXRa (NR concentration 270 nM, RXRa partner concentration 90 nM)
# Summary of the method: as §1
# [3] = system: LXRa homodimer (NR concentration 270 nM)
# Summary of the method: as §1
# [4] = system: LXRb:RXRa (NR concentration 270 nM, RXRa partner concentration 90 nM)
# Summary of the method: as §1
# [5] = system: LXRb homodimer (NR concentration 270 nM)
# Summary of the method: as §1
# [6] = system: PPARa:RXRa (NR concentration 270 nM, RXRa partner concentration 90 nM)
# Summary of the method: as §1
# [7] = system: PPARg:RXRa (NR concentration 180 nM, RXRa partner concentration 90 nM)
# Summary of the method: as §1
# [8] = system: PPARg:RXRa 270nM:90nM, anti-RXR (NR concentration 270 nM, RXRa partner concentration 90 nM)
# Summary of the method: as §1
# [9] = system: PPARg:RXRa 30nM:10nM, anti-RXR (NR concentration 30 nM, RXRa partner concentration 10 nM)
# Summary of the method: as §1
# [10] = system: PPARg:RXRa 90nM:30nM, anti-RXR (NR concentration 90 nM, RXRa partner concentration 30 nM)
# Summary of the method: as §1
Sequence,PBM binding z-score [1],PBM binding z-score [2],PBM binding z-score [3],PBM binding z-score [4],PBM binding z-score [5],PBM binding z-score [6],PBM binding z-score [7],PBM binding z-score [8],PBM binding z-score [9],PBM binding z-score [10]
ATCTCTAGGTAAAGTTCAGTAAAAGATCGATAGA,1.06,1.77,1.7,1.29,0.992,2.18,2.91,4.22,2.52,4.14
CTCGAAAGGTCGGTTGAGGTGAGTCTACGGATAA,2.75,1.97,-0.215,1.29,-0.179,2.62,0.161,1.13,0.171,0.803
GCTGCTAGGTCAACTGATGGGCAGCTAAAGCTCG,3.7,2.69,-0.419,1.48,-0.413,3.25,2.39,3.09,0.29,1.62
CGTAAAAGTTCAAGGTAACGTAACAGAAAGCAGC,5.78,5.24,2.41,3.04,1.2,4.35,2.48,3.11,1.09,1.91
TTACCAAGGTGAGCTGAGGTCGTTCATCCAACTC,1.08,1.32,0.0661,0.862,-1.08,1.68,0.347,1,0.0261,0.463
TCGAGTATGTTAGTCGGGGCATTCAGCCAACATA,-0.336,-0.354,-0.761,0.103,-0.713,-0.0801,-0.372,0.0519,0.966,0.691
CCTGCTAGGTCATGGTCAGCTAGTCTACAGTATG,3.74,2.28,-0.0362,1.62,-0.295,3.45,2.38,2.89,0.503,1.92
TATACAGGGTCCAAGGCCAGAGTACGAATGTCGA,0.36,0.228,0.0779,0.18,1.02,0.314,0.93,0.625,0.686,0.795
ACCTCTAGGTAAAAGTTCAGTGAATCCCGAGGAT,0.332,0.842,0.847,0.401,-0.0602,3.58,7.09,7.47,6.26,8.74
TCTATTTGTTGATTAGGGCAACCGAAACAGCGGA,0.7,0.785,0.435,0.575,1.08,0.93,0.259,2.04,3.98,2.81
AGTCAAGGTTCAGGACGAGGTAACGTAAAGCACG,2.68,1.82,0.192,1.05,-0.0826,2.34,1.97,2.16,0.624,1.34
GGAACGCGGGCATTCGAGTTGATAGCATGGCGAT,-0.388,-0.465,-0.588,-1.04,-1.3,-1.13,-0.044,-0.711,-0.908,-0.624
TCGAGTAGGTTAGTCGGGGCGTTCAGCCAACATA,-0.0524,-0.272,-0.481,-0.0286,-1.19,0.148,-0.893,0.268,0.61,0.186
CCTAGCAGCCCAATCTGGGTCACTCAAGGCTTGA,0.0445,0.132,-0.399,0.523,-0.695,2.93,1.6,1.71,-0.36,1.1
TCATATAGGTAAACAGGTGAAAGTACGTAAGTTA,1.36,1.03,0.233,1.26,0.199,2.74,4.09,4.04,4.33,4.17
AGCCAAAGTTCATCTAGGTAACGTAAGATATGCT,6.68,6.25,5.31,3.78,1.41,4.86,5.36,5.53,2.27,4.72
AATACAGGGTCACTAGACCAGAGTAGGTACGAAT,5.74,4.72,0.962,3.65,0.659,5.33,6.24,5.76,2.72,4.31
ATCGAAAGGTCGAAGGTGAGTATTCCCACCCGAA,4.33,3.66,0.077,2.78,0.842,4.58,4.28,5,1.99,4.39
CCTACTGGGCCACGAAAGTTCATTGATTCAGTGA,0.912,3.67,4.62,1.82,-0.000733,2.69,2.47,2.77,0.297,1.86
CCGACTGGGGCAAGGTTACCATCACGCACAGCCA,0.162,0.447,-0.106,0.674,-1.14,1.79,2.72,3.61,0.851,2.78
CCTACTTGGCCAAAGGTCATTGATTCCAATGCTC,5.47,5.24,4.8,5.11,1.42,5.78,9.42,8.35,8.32,9.45
CGTCCAAGGTCAGAGAGGTGAGTGAATGCCGAGT,4.98,3.29,0.18,2.43,0.0466,4.06,2.73,2.95,0.53,1.78
TCTCGGAGGACACGAAAGCTCAGAGCTCGACATC,0.278,-0.178,-0.494,-0.291,-1.33,0.0148,0.133,0.762,2.01,1.21
TCGAGTAGGTCACCAATGGGGCATTCAGCTTTCT,3.29,3.16,-0.128,2.79,-0.57,4.45,5.85,5.14,2.8,4.74
